Measurements: PubChem BioAssay (NCI)
Compounds without any hit were thinned out: in the full panel of roughly 79,000, 15% have a hit. Values without a mark were called inactive. Rule as the data show it: active = growth inhibition above about 70%; inactive = the rest.

assay: NCI Yeast Anticancer Drug Screen. Data for the rad50 strain (AID 155);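 also: 0% = growth of vehicle-only cultures of the same strain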; details: S. cerevisiae rad50 strain growth inhibition; at 50.0 µM; stronger effect = higher value
In short: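 A DNA repair-deficient yeast mutant serves as the test organism; compound-induced growth inhibition is calculated against vehicle-treated cells.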

Compound | growth inhibition
COc1cc(C(=O)O)c(Br)c(OC)c1OC | -1.55%
Cc1cc2c(cc1C)OC(=O)CC2 | 14.3%
CC(C)(C)N(Cc1ccccc1)C(=O)Nc1ccccc1 | 6.45%
C#CCN(Cc1ccc2nc(-c3ccccc3)c(N)nc2c1)c1cc(OC)c(OC)c(OC)c1 | -0.75%
NC(=O)O/N=C/c1ccccn1 | -12.1%
O.[Cl][Co]([Cl])[Cl].c1c[nH]cn1.c1c[nH]cn1 | -0.85%
O=S(O)CCCCCSSSCCCCCS(=O)O | 8.2%
Nc1[nH]n(-c2ccccc2)c(=O)c1C1c2ccccc2Sc2ccccc21 | 8.7%
CCOC(=O)c1ccc(NC(=O)Oc2cc(C)c(Cl)c(C)c2)cc1 | 7.8%
CC(=O)Oc1ccc(C(c2ccccc2)c2ccccc2)c2ccccc12 | -9.8%
COc1ncnc2ncn(C)c12 | 4.9%
CN(C)Cc1cc(C(=O)/C=C/c2ccc(Cl)cc2)cc(CN(C)C)c1O | -27.6%
CCN1C(=O)CC(SCCSC2CC(=O)N(CC)C2=O)C1=O (stereo not given) | 16.7%
COc1ccc(CC(C)SC(CC(=O)O)C(=O)O)cc1 (stereo not given) | 3.45%
CC1(C)N(/N=C/c2ccccc2)C(c2ccccc2)C(c2ccccc2)N1/N=C/c1ccccc1 (stereo not given) | -8.95%
O=C(/C=C/c1ccc(Cl)cc1)c1cccs1 | -2.85%
CC(=O)COc1cccc2ccccc12 | -1.15%
CC[N+](C)(CC)CCOC(=O)C(c1ccccc1)C(O)C1CCCCC1 (stereo not given) | 29.8%
N#CC(NNC(=O)Cc1ccccc1)c1ccccc1O (stereo not given) | 0.8%
CN(C)CCSS(=O)(=O)O | -4.9%

Compound | growth inhibition
CCc1cc2c(Nc3ccccc3)c3c(nc2s1)CCCC3 | -15.3%
Cc1cccc2c1C(=O)C(C1OC(=O)c3ccccc31)C2 (stereo not given) | 7.15%
Nc1cccc2ccc(S(=O)(=O)O)cc12 | -3.05%
O=C1N=C2SC(=S)NC(=S)N2NC12c1ccccc1-c1ccccc12 | 30.1%
N#CC(=C1CCCCC1)c1ccccc1 | -14.1%
CC(C)C(=O)C(C)(C)CCc1ccccn1 | -23.4%
[O-][n+]1c2ccc(Cl)cc2nc2ccc(Cl)cc21 | -9.35%
CCN(CC)CN1C(=O)C(=O)c2ccccc21 | 6.8%
Nc1nc(-c2ccccc2)cc(-c2cc(-c3ccccc3)nc(N)n2)n1 | 12.8%
O=C(O)C(O)c1c[nH]c2ccccc12 (stereo not given) | -4.85%
CCc1cc(O)c([N+](=O)[O-])cc1[N+](=O)[O-] | -15.7%
Cc1cc2c(cc1Cl)SC(N/N=C(\N)c1ccc(Cl)cc1)=NS2(=O)=O | -34.2%
COc1nc2ccccc2c(=O)[nH]1 | -6.7%
CCC(C)(O)C#CC(C)(O)CC (stereo not given) | -0.1%
CN(c1ccccc1)C1C(=O)N(c2ccccc2)C1/C=C/c1ccccc1 (stereo not given) | -8.7%
O=C(O)c1cccc([N+](=O)[O-])c1Nc1cccc(C(F)(F)F)c1 | 21.4%
NC(=O)c1ccc[n+](CCCCCCCCCCC(=O)[O-])c1 | -7%
CC(=O)O[C@@H]1[C@H]2O[C@H]2[C@H]2O[C@@]2(COC(=O)c2ccccc2)[C@H]1OC(C)=O | 12.8%
CC(=O)Nc1cc(Cl)c(Oc2ccccc2)cc1[N+](=O)[O-] | 19.2%
O=C(NNC(=S)Nc1ccccc1)c1nsc2ccccc12 | 43.5%

assay: NCI Yeast Anticancer Drug Screen. Data for the mec2-1 strain (AID 157); details: S. cerevisiae mec2-1 strain, at 50.0 µM, stronger effect = higher value
In short: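 Cells of the genetically defined mec2-1 yeast strain are incubated with test compound. Inhibition of growth is calculated against vehicle-treated controls.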

Compound | growth inhibition
COc1cc(C(=O)O)c(Br)c(OC)c1OC | 20.1%
Cc1cc2c(cc1C)OC(=O)CC2 | 6.15%
CC(C)(C)N(Cc1ccccc1)C(=O)Nc1ccccc1 | 3.95%
C#CCN(Cc1ccc2nc(-c3ccccc3)c(N)nc2c1)c1cc(OC)c(OC)c(OC)c1 | 5.25%
NC(=O)O/N=C/c1ccccn1 | 2.75%
O.[Cl][Co]([Cl])[Cl].c1c[nH]cn1.c1c[nH]cn1 | -5.6%
O=S(O)CCCCCSSSCCCCCS(=O)O | 8.8%
Nc1[nH]n(-c2ccccc2)c(=O)c1C1c2ccccc2Sc2ccccc21 | 11.2%
CCOC(=O)c1ccc(NC(=O)Oc2cc(C)c(Cl)c(C)c2)cc1 | -3.4%
CC(=O)Oc1ccc(C(c2ccccc2)c2ccccc2)c2ccccc12 | -13.4%
COc1ncnc2ncn(C)c12 | 18%
CN(C)Cc1cc(C(=O)/C=C/c2ccc(Cl)cc2)cc(CN(C)C)c1O | -22.1%
CCN1C(=O)CC(SCCSC2CC(=O)N(CC)C2=O)C1=O (stereo not given) | -7.7%
COc1ccc(CC(C)SC(CC(=O)O)C(=O)O)cc1 (stereo not given) | -1%
CC1(C)N(/N=C/c2ccccc2)C(c2ccccc2)C(c2ccccc2)N1/N=C/c1ccccc1 (stereo not given) | -6.45%
O=C(/C=C/c1ccc(Cl)cc1)c1cccs1 | -14.3%
CC(=O)COc1cccc2ccccc12 | -3.1%
CC[N+](C)(CC)CCOC(=O)C(c1ccccc1)C(O)C1CCCCC1 (stereo not given) | -5.45%
N#CC(NNC(=O)Cc1ccccc1)c1ccccc1O (stereo not given) | -10%
CN(C)CCSS(=O)(=O)O | -23.1%

Compound | growth inhibition
CCc1cc2c(Nc3ccccc3)c3c(nc2s1)CCCC3 | -25.8%
Cc1cccc2c1C(=O)C(C1OC(=O)c3ccccc31)C2 (stereo not given) | 9.75%
Nc1cccc2ccc(S(=O)(=O)O)cc12 | -9%
O=C1N=C2SC(=S)NC(=S)N2NC12c1ccccc1-c1ccccc12 | -11.4%
N#CC(=C1CCCCC1)c1ccccc1 | -21.2%
CC(C)C(=O)C(C)(C)CCc1ccccn1 | -24.8%
[O-][n+]1c2ccc(Cl)cc2nc2ccc(Cl)cc21 | -10.9%
CCN(CC)CN1C(=O)C(=O)c2ccccc21 | -25.4%
Nc1nc(-c2ccccc2)cc(-c2cc(-c3ccccc3)nc(N)n2)n1 | -8.35%
O=C(O)C(O)c1c[nH]c2ccccc12 (stereo not given) | -2.3%
CCc1cc(O)c([N+](=O)[O-])cc1[N+](=O)[O-] | -3.95%
Cc1cc2c(cc1Cl)SC(N/N=C(\N)c1ccc(Cl)cc1)=NS2(=O)=O | -0.8%
COc1nc2ccccc2c(=O)[nH]1 | -5.2%
CCC(C)(O)C#CC(C)(O)CC (stereo not given) | -0.95%
CN(c1ccccc1)C1C(=O)N(c2ccccc2)C1/C=C/c1ccccc1 (stereo not given) | 0.8%
O=C(O)c1cccc([N+](=O)[O-])c1Nc1cccc(C(F)(F)F)c1 | 32.5%
NC(=O)c1ccc[n+](CCCCCCCCCCC(=O)[O-])c1 | 7.05%
CC(=O)O[C@@H]1[C@H]2O[C@H]2[C@H]2O[C@@]2(COC(=O)c2ccccc2)[C@H]1OC(C)=O | -25.2%
CC(=O)Nc1cc(Cl)c(Oc2ccccc2)cc1[N+](=O)[O-] | 27.9%
O=C(NNC(=S)Nc1ccccc1)c1nsc2ccccc12 | 12.2%
